Source: PubChem
ELG1 genotoxic: induces genotoxicity in HEK293T cells with luciferase-tagged ELG1. HEK293T ELG1-luciferase reporter, luminescence, 16 h. Potency, µM (highest dose often 46 µM), without a hit: at the highest dose activity change, positive = activation, hits mostly activators. actives 1.3% (n = 330,000); note: % of control where 0% means no effect; nearly all actives have a fitted effect of over 60% in size
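HEK293T cells expressing luciferase-tagged ELG1 were treated with compound or DMSO for 16 hr at 37°C. Luciferase activity was then read after 30 min with ONE-Glo at room temperature; rising signal flags genetic stress.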
FLuc modulator: firefly luciferase modulation, counter-screen for miR-21 project. purified FLuc, Km substrates, luminescence inhibition. Potency, µM (titrated, usually from 57.5 µM), for the others: at the top dose activity change, negative = inhibition, actives largely listed as inhibitors. P08659. actives 6.9% (n = 360,000);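 note: plate controls were vehicle for no effect and reference inhibitor for full effect; nearly all actives have a fitted effect of over 55% in size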
Target sequence (P08659 whole entry, looked up): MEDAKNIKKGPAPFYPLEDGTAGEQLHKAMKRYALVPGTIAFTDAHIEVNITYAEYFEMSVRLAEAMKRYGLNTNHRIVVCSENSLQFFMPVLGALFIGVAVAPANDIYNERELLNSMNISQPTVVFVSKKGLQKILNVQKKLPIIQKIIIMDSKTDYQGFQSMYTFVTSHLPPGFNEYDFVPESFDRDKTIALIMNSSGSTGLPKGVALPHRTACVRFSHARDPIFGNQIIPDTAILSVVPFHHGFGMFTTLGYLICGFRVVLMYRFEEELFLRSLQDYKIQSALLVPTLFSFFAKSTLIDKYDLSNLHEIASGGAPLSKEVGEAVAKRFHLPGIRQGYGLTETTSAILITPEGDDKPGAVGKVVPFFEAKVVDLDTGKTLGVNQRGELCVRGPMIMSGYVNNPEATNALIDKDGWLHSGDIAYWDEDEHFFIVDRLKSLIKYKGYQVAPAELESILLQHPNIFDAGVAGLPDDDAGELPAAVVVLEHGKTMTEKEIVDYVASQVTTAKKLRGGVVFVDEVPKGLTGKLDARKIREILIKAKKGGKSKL
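Purified P. pyralis luciferase (10nM final) with 10uM D-luciferin and 10uM ATP (Km levels) in 50mM Tris acetate pH 7.5, 10mM Mg acetate, 0.01% Tween-20, 0.05% BSA; qHTS 6-point titration, ~60 µM downward; luminescence read.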
SMN2 splice up: increases expression of the SMN2 splice variant. HEK293 SMN2-luciferase splicing reporter, luminescence, 30-36 h. Potency, µM (top dose mostly 46.1 µM), for the others: at the highest dose activity change, positive = activation, hits mostly activators. actives 2.8% (n = 210,000). AID 1458; note: % of control where 0% means no effect; nearly all actives have a fitted effect of over 55% in size
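HEK293 cells carry an SMN2 minigene-luciferase reporter in which exon 7 inclusion puts luciferase in frame. Cells were seeded at 2000 cells/well, attached for 10-12 hours, then exposed to compounds for 30-36 hours at 37C before ONE-Glo luminescence.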
NPC1 prom act: NPC1 promoter activation | AID 485313 | Potency, µM (top dose mostly 9.22 µM), for inactives: at the highest dose activation, actives largely listed as activators | Huh7 NPC1 promoter luciferase reporter, 24 h | actives 2.4% (n = 320,000); note: % of control where 0% means no effect; nearly all actives have a fitted effect of over 60% in size
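Readout is luciferase luminescence, reflecting NPC1 promoter activation in stably transfected Huh7 cells after 24 h compound exposure at 37 °C in reduced-serum medium with 10% FBS.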
Rab9 prom act: activators of Rab9 promoter; AID 485297; Potency, µM (highest dose often 9.22 µM), for the others: at the top dose activation, negative = inhibition, most hits filed as activators; Huh7 Rab9 promoter-luciferase reporter, luminescence, 24 h; actives 2.8% (n = 320,000); note: % of control where 0% means no effect; nearly all actives have a fitted effect of over 60% in size
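Huh7 cells stably carrying Rab9 promoter–luciferase reporter, plated 1500 cells/well, compound added after 2 h and incubated 24 h at 37 °C; luciferase luminescence then read after 10 min with detection reagent.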
Starred values were filed as active, the others as inactive; ? = inconclusive; . = no result shown; [ ] = remark or other dose. The list is not random: actives were taken first. Their share in the collection is about 7.5%. Calls come from the whole dose curve; as a rule, active = well fitted curve in the direction sought with a large enough effect; inconclusive = small, poorly fitted or top-dose-only effect, or another doubt; inactive = no such curve, though single readings can be large; an effect the other way counts as inactive or inconclusive. Potency is the fitted concentration of half-maximal effect.

SMILES	ELG1 genotoxic	FLuc modulator	SMN2 splice up	NPC1 prom act	Rab9 prom act
COc1ccc(C2=NOC(Cn3nc(-c4ccccc4)cc3C(=O)O)C2)cc1 (stereo unspecified)	7%	4.8µM*	.	0%	-5%
Nc1nc(-c2ccc3c(c2)NC(=O)CO3)cs1	?	-10%	-39%	-1%	3%
Nc1cccc(-c2nc3ccccc3[nH]2)c1	?	13µM*	13µM*	2.8µM*	4µM*
Cc1ccc(Sc2ncccc2COC(=O)Nc2ccccc2)cc1	0%	0%	-7%	-1%	-1%
O=C(Nc1nc2c(s1)CCCC2)c1ccc2ncsc2c1	?	2.4µM*	0.5µM*	?	?
CN(Cc1ccco1)c1ncnc2ccc(-c3ccc4c(c3)OCCO4)cc12	.	-16%	.	-17%	-17%
Cc1cccc(Nc2nnc(SCC(=O)Nc3ccc(C(=O)O)cc3)s2)c1	-4%	1.7µM*	18%	21%	0%
COC1CCC(C(=O)c2ccc3nc4c(cc3c2)CCCO4)CC1 (stereo unspecified)	.	.	13µM*	.	.
Cn1cc(Br)c(C(=O)N/N=C/c2cccc(OC3CSC3)c2)n1	8%	19µM*	6%	0%	13%
CC1CCc2c(C(=O)NCc3ccccn3)csc2C1 (stereo unspecified)	?	21µM*	?	?	22%
O=C(CCCOc1ccc(Cl)cc1)N1CCOCC1	?	-18%	18%	-1%	-5%[1.84 µM]
CCCC(=O)Nc1nc2ccc(NC(=O)c3ccc(Br)o3)cc2s1	-7%	-2%	?	11%	9%
O=C(c1cc(-c2ccco2)nc2ccccc12)N1CCN(c2ccc(F)cc2)CC1	-8%	19µM*	5%	-1%	9%
O=C(Nc1ccc2cn[nH]c2c1)c1ccccc1F	?	9.5µM*	11µM*	2.2µM*	2µM*
CC(C)CC(=O)N1CCN(c2ccc(NC(=O)c3ccco3)cc2)CC1	2%	0%	.	0%	3.2µM*
O=C(Nc1ccc2nc(-c3cccs3)[nH]c2c1)c1cccs1	6%	-9%[2.3 µM]	5%	13%	28%
CCCCN1C(=O)CC(Nc2ccc(CC)cc2)C1=O (stereo unspecified)	16µM*	13µM*	?	12%	25%
O=C(OCc1c(-c2ccccc2)ncc2ccccc12)N1CCOCC1	5%	2.7µM*	.	-2%	-4%
Oc1ccc(N=Nc2n[nH]c(-c3ccc(Cl)cc3)n2)cc1	3%	12µM*	20µM*	5%	1%
CC(=O)c1ccc(NC(=O)c2nc(-c3ccc(Cl)cc3)n3c2CCCCC3)cc1	.	2%	.	.	.
Cc1ccc(CN2c3ccccc3S(=O)(=O)c3ccccc32)cc1	.	-14%	.	.	.
CCN(C(=O)Cn1nc(Cc2cccnc2)c2ccccc2c1=O)c1ccccc1F	.	-2%	-21%	.	.
O=C(Nc1ccc2c(c1)OCCO2)C(=O)NC1CC1	?	4.8µM*	.	?	2.8µM*
NC(=O)c1ccsc1NC(=O)C1CCCN1S(=O)(=O)c1ccc(Cl)cc1 (stereo unspecified)	-2%	-7%	-13%	-5%	2%
CCOc1ccc(NC(=O)CSc2nc(=O)[nH]c3c2CCC3)cc1	.	-9%	.	.	.
SMILES	ELG1 genotoxic	FLuc modulator	SMN2 splice up	NPC1 prom act	Rab9 prom act
Cc1onc(-c2ccccc2)c1C(=O)Nc1nnc(CC(C)(C)C)s1	9%	-5%	.	0%	3%
COc1ccc(OCc2cc(-c3ccc(Cl)cc3)no2)cc1	3%	-14%	1%	-1%	-5%
N#Cc1ccccc1OCC(=O)Nc1ccc2c(c1)OCCCO2	26%	17µM*	.	2.2µM*	3.2µM*
COc1ccccc1C(=O)COC(=O)c1ccc(N(C)C)cc1	?	5.4µM*	22µM*	3.2µM*	3.5µM*
COc1cc(NC(=O)c2c(OC)cccc2OC)ccc1NC(=O)c1cc2ccccc2o1	15µM*	?	.	?	?
CCOC(=O)C1=C(O)/C(=C/c2ccc(CNC(=O)C(=O)Nc3ccc(C)cc3)o2)N=C1C	?	7.6µM*	-12%	8%	11%
O=C(/C=C(\O)c1ccccc1)C(=O)NNC(=O)c1ccccc1[N+](=O)[O-]	2%	2%	.	11%	1%
O=C(N/N=C/c1cccnc1)c1ccc2ccccc2c1O	?	5.4µM*	.	13%	27%
CCS(=O)(=O)c1ccc(-c2csc(-c3ccccc3)n2)c(Cl)c1Cl	21µM*	24µM*	-50%	8%	-1%
COc1cccc(C2=CC(c3ccccc3F)n3c(nc4ccccc43)N2)c1 (stereo unspecified)	.	12µM*	.	.	.
O=c1cc(/C=C/c2c(F)cccc2Cl)[nH]c2ccccc12	2%	?	16%	?	?
O=C(N/N=C/c1ccc[nH]1)c1ccc(Cl)cc1	19%	11µM*	8%	-24%	-3%
Cc1c(C(=O)Nc2cccnc2)oc2ccc(Br)cc12	18µM*	2.7µM*	.	?	3.2µM*
O=C1Nc2c(Br)cccc2C1=O	2%	.	.	.	.
CC(=O)Oc1ccc2occ(C(=O)c3cccs3)c2c1	?	13µM*	-1%	?	?
COC(=O)CSc1nc(N)c2c3c(sc2n1)C(c1ccccc1)SC(c1ccccc1)C3 (stereo unspecified)	4%	-3%	12%	-6%	-1%
O=C1/C(=C/c2ccccn2)SC(=S)N1N1CCOCC1	0%	2%	.	0%	14%
Cc1cc(C(=O)N/N=C/c2c(C)nn(-c3ccccc3)c2C)c(C)o1	8%	21µM*	.	22%	?
Cc1cc(Cc2cc(C)cc(C(C)(C)C)c2O)c(O)c(Cc2cc(C)cc(C(C)(C)C)c2O)c1	.	.	-61%[9.22 µM]	.	.
Cc1ccc2[nH]c3c(NCCN4CCOCC4)ncnc3c2c1	29%	?	-32%	14%	7%
CCN(c1ccccc1)S(=O)(=O)c1nnc(NC(=O)CC(C)C)s1	-1%	2%	.	-2%	-3%
CCCCN1C(=O)/C(=C2\SC(N3CCOCC3)=NC2=O)c2ccccc21	-2%	?	.	2µM*	2µM*
COC(=O)C1=C(O)/C(=C\c2ccc(CNC(=O)C(=O)Nc3ccc(C)c(C)c3)o2)N=C1C	8%	?	-15%	-1%	-5%
O=C(NCCc1ccc(Cl)cc1)C(=O)NCC(c1ccc2c(c1)OCO2)N1CCOCC1 (stereo unspecified)	.	1%	.	.	.
S=C(NCCc1ccccc1)Nc1ccc(Nc2ccccc2)cc1	-13%	-8%	.	1%	-15%
CCCOC(=O)c1cccc(Nc2nc(CCC)cc(=O)[nH]2)c1	.	-19%	-34%	.	.
